The list is not random: actives were taken first. Their share in the collection is about 2.3%.
aSyn rescue – qHTS of alpha-syn Inhibitors. Yeast expressing alpha-synuclein, growth rescue, BacTiter-Glo, 24 h. Potency, µM (doses to about 46.1 µM), usual class: activators. 370,000 compounds, 0.14% hits; note: nearly all actives have a fitted effect of over 65% in size
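Rescue of yeast growth: cells expressing toxic alpha-synuclein, induced in galactose at OD600 0.02, incubated with compound 24 h at 30 C. ATP luminescence quantified growth; inhibitors of toxicity appear as activators.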
FUS yeast rescue – qHTS for Suppressors of FUS Proteinopathy: Primary screen using FUS-linked yeast assay | S. cerevisiae FUS-expressing, growth rescue, OD600, 24 h | Potency, µM (doses to about 76.6 µM), most hits filed as activators | 390,000 compounds, 0.24% hits | AID 1347120, 2019; note: nearly all actives have a fitted effect of over 55% in size
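Toxicity suppression screen in FUS-yeast. Cells induced with 2% galactose, starting OD 0.005, treated 24hr at 30C with compounds at multiple final concentrations; growth by OD600.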
Abeta yeast res – qHTS for compounds that reverse cellular toxicity of Amyloid beta (A-beta) peptide in yeast: Primary Screen. 410,000 compounds, 0.063% hits. Potency, µM (series often up to 46.1 µM), usual class: activators. yeast expressing A-beta42, growth rescue, OD600, 48 h; response scale: 0% DMSO, 100% iron-clioquinol control; note: nearly all actives have a fitted effect of over 55% in size
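Yeast A-beta toxicity model in growth medium with pinned compounds, 48 h at 30 C; growth read as absorbance at 600 nm. Normalized to FeCl3/clioquinol equimolar mix (positive) and DMSO (negative).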
BCR signal inh – qHTS Assay to Find Inhibitors of Chronic Active B-Cell Receptor Signaling. ABC-DLBCL IkBa-CBG/CBR reporter, luminescence ratio, 4 h. Potency, µM (doses to about 46.1 µM), usual class: inhibitors. 340,000 compounds, 0.05% hits. AID 493014, 2011; active = well fitted inhibition curve with a large enough effect in the signal ratio, with a control signal flat, not every such curve was filed as active; inconclusive = small, poorly fitted or top-dose-only effect, or effect the other way, or a change in a side signal; the % refers to the signal ratio
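Doxycycline induced both beetle luciferases in TMD8 lymphoma cells; IKK-driven degradation limits the IkappaBalpha-fused green signal, while red luminescence normalises for cell number and nonspecific effects. Compounds tested up to 46 uM, 4 hrs.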
TDP43 rescue – qHTS of TDP-43 Inhibitors; TDP-43 expressing yeast growth rescue, BacTiter-Glo, 24 h; Potency, µM (top dose mostly 46.1 µM), actives largely listed as activators; 410,000 compounds, 1.8% hits; note: nearly all actives have a fitted effect of over 50% in size
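Yeast cells expressing TDP-43 under galactose induction are exposed to compounds for 24 hr at 30 deg C. BacTiter-Glo luminescence measures growth, so protective compounds score as activators.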
uPA generation – qHTS for Inhibitors of Cell Surface uPA Generation. Potency, µM (doses to about 38.3 µM), most hits filed as inhibitors. 330,000 compounds, 0.31% hits. cell surface uPA generation assay, qHTS; active = well fitted inhibition curve with a large enough effect; inconclusive = small, poorly fitted or top-dose-only effect; inactive = no such curve, though single readings can be large or run the other way; tested in mouse RAW 264.7 cells; note: nearly all actives have a fitted effect of over 55% in size
Hits are given with their value; . = inactive; ? = inconclusive; / = no result given; [ ] = remark or other dose. Unless noted, calls come from the whole dose curve; as a rule, active = well fitted curve in the direction sought with a large enough effect; inconclusive = small, poorly fitted or top-dose-only effect, or another doubt; inactive = no such curve, though single readings can be large; an effect the other way counts as inactive or inconclusive.

SMILES | aSyn rescue | FUS yeast rescue | Abeta yeast res | BCR signal inh | TDP43 rescue | uPA generation
CC1(C)c2[nH]c3ccccc3c2C[C@H]2C(=O)N(CCCCCO)CC(=O)N21 | . | . | . | ? | . | .
O=C(CCC(=O)OCc1ccc(Br)cc1)Nc1ccccc1 | . | . | . | . | 7.1µM | .
COc1ccccc1NC1=C(Cl)C(=O)N(c2ccccc2)C1=O | . | / | . | ? | 6.31µM | .
COc1ccc(Nc2oc(COc3ccc(Cl)cc3)nc2C#N)cc1 | . | . | . | . | 28.2µM | .
Cc1ccc(-c2cnc(C3CC3)o2)cc1S(=O)(=O)Nc1ccccc1 | ? | . | . | ? | 32µM | ?
CCCCN(C)C(=O)CSc1c2c(nc3ccc(Cl)cc13)CCCC2 | / | . | . | / | . | /
O=C(CSCc1cccc(Br)c1)N=Nc1c(O)[nH]c2ccccc12 | . | . | . | . | 22µM | .
COc1cc2nc(Nc3ccc(C)c(Cl)c3)nc(N)c2cc1OC | . | . | . | ? | . | .
COc1ccccc1Cc1c(-c2ccc(C)cc2)nc2c(C)cc(Br)cn12 | . | ? | . | / | 35µM | /
O=C(CC1C(=O)OCCN1Cc1ccccc1)Nc1cccc(Cl)c1 (stereo unspecified) | / | . | . | / | 18µM | /
CCN1C(=O)[C@@H]2[C@@H](c3ccc(-c4ccc(OC)cc4)cc3)N3CCCC[C@@]3(C(=O)OC)[C@@H]2C1=O | . | . | . | . | . | .
COc1ccc(C(O)c2nc(-c3ccc(C)c(C)c3)cs2)cc1 (stereo unspecified) | 10µM | . | . | / | ? | /
O=C(COC(=O)/C=C/c1ccc(F)cc1)NCc1ccc2c(c1)OCO2 | . | . | . | . | . | .
Cc1ccc(C)c(NC(=S)NC(=O)c2cncc(Br)c2)c1 | . | . | ? | / | 11.2µM | .
CC(C)(C)C1CCC(C(=O)OCC(=O)c2ccc[nH]2)CC1 (stereo unspecified) | . | . | . | . | 17.8µM | .
CCOC(=O)C/C(C)=N\Nc1nc(-c2ccccc2)cs1 | . | . | . | ? | . | .
CC(C)C(C(=O)Nc1ccccc1)N1C(=O)c2ccccc2C1=O (stereo unspecified) | . | . | . | . | 16µM | .
CC1(C)CC(=O)c2c(O)cc(OCC(=O)NCCc3ccc(S(N)(=O)=O)cc3)cc2O1 | . | . | . | . | . | .
Cc1csc(NC(=O)c2cccc([N+](=O)[O-])c2C(=O)O)n1 | . | . | . | . | . | .
O=C(Nc1cc(=O)[nH]c(=O)[nH]1)c1cc(Cl)ccc1Cl | ? | . | . | ? | . | 3.5µM
C[C@H]1CN([C@@H](C)CO)C(=O)c2cc(NS(=O)(=O)c3ccc(Cl)cc3)ccc2O[C@@H]1CN(C)CC1CCCCC1 | . | . | . | . | . | .
CCOc1ccc(N2C(=O)CC(N3CCN(c4ccc(Cl)cc4)CC3)C2=O)cc1 (stereo unspecified) | . | . | . | . | 14µM | .
Oc1ccccc1-c1cc(-c2ccccc2)n[nH]1 | . | . | . | ? | ? | .
Clc1cccc(-n2cc(-c3ccccc3)c3c(NC4CCCC4)ncnc32)c1 | / | . | . | ? | . | /
Cc1ccc2[nH]c3c(c2c1)CCCC3NC(=O)CCl (stereo unspecified) | . | . | . | . | . | .
SMILES | aSyn rescue | FUS yeast rescue | Abeta yeast res | BCR signal inh | TDP43 rescue | uPA generation
Cc1ccc2ccc3c(c2n1)NS(=O)(=O)c1ccc(C(F)(F)F)cc1-3 | 10µM | / | / | / | / | /
CN1OC[C@@H]2CN(Cc3cc(Cl)cc(Cl)c3)[C@H](c3cccc(Br)c3)C[C@@H]21 | . | . | . | / | 35.5µM | .
CC(=O)N1CCc2c(sc3c2c(=O)n(-c2cccc(Cl)c2)c(=O)n3Cc2ccc(F)cc2Cl)C1 | / | . | . | . | 11µM | /
COc1cc2c(C#N)c(N3CCc4ccccc4C3)nc(N)c2c(N)n1 | . | ? | . | . | 13µM | .
Cc1ccc(C#N)c(SCC(=O)Nc2nccs2)n1 | . | . | . | . | . | 6.3µM
CCOc1ccc(-c2nc(C#N)c(NCc3ccc4c(c3)OCO4)o2)cc1 | . | . | . | . | . | ?
COc1ccc(-c2nc3ccccc3c(=O)n2O)cc1 | 31.6µM | . | . | . | . | .
O=C(CC(=O)c1ccncc1)c1ccccc1 | 20µM | / | . | / | ? | .
O=C(COC(=O)c1cnccn1)Nc1cccc(F)c1 | . | . | . | . | . | .
COC(=O)[C@@]12C[C@@H](CC(=O)NCc3cccc4ccccc34)C(=O)N(Cc3ccc4c(c3)OCO4)C1=CCC(C)(C)C2 | . | 6.3µM | . | / | . | /
Cc1ccc(CN2C(=O)C(Cc3ccccc3)Nc3ncnc(N4CCN(c5ccccc5)CC4)c32)cc1 (stereo unspecified) | . | 25µM | . | . | . | ?
O=C1Cn2nnc(-c3ccccc3)c2C2c3ccccc3CCN12 (stereo unspecified) | . | . | . | / | . | /
CCCNc1ncnc2c1c(-c1ccccc1)cn2-c1ccccc1 | / | ? | . | ? | 22µM | /
COc1cccc(-c2nc(NCC3CCCO3)c3ccccc3n2)c1O (stereo unspecified) | . | . | . | . | ? | .
CC(C)COc1ccc(C(=O)NCC2OCCc3ccccc32)cc1 (stereo unspecified) | / | . | . | / | . | /
N/C(=N\OC(=O)C12CC3CC(CC(C3)C1)C2)c1ccncc1 | . | . | . | ? | 12.6µM | .
COC(=O)c1cccc(Cn2c(Cl)c(/C=N/Nc3ccccc3C)sc2=O)c1 | . | / | . | ? | . | .
COC(=O)C1CN(C(=O)COc2cc(C)c(Cl)c(C)c2)c2ccccc2O1 (stereo unspecified) | . | . | ? | . | ? | .
Cc1ccc2oc(-c3cccc(N)c3)nc2c1 | . | . | . | ? | 13µM | .
COc1cc(C(=O)OCC#N)ccc1OCc1c(C)noc1C | . | . | . | ? | . | 11.2µM
Cc1csc(Nc2ccc(Cl)cc2)n1 | . | . | ? | . | 16µM | .
O=C(CN1N=C(C(F)(F)F)CC1(O)c1ccc([N+](=O)[O-])cc1)c1ccccc1 (stereo unspecified) | . | . | . | . | 16µM | .
COc1ccc(S(=O)(=O)N/N=C(/C)c2ccncc2)cc1OC | . | . | . | . | . | .
CNC(=O)c1nc(C)c(C2(C)CC(c3ccccc3)=NO2)s1 (stereo unspecified) | . | . | . | ? | . | .

High-throughput results as filed in PubChem BioAssay.
